Source: PubChem
The list is not random: actives were taken first. Their share in the collection is about 1.1%.
MOR-DOR inv ag – inverse agonist of human OPRM1-OPRD1 heterodimerization; cell-based MOR-DOR heterodimer luminescence, inverse agonism; inhibition, % at 9.3 µM; 340,000 tested, 0.21% active; AID 504357; in the data active means inhibition above about 22%, passing the limit was not always enough;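 further: 0% = cells with DMSO and 100% = wells without cells with DMSO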
Target sequence (P35372 whole entry, looked up): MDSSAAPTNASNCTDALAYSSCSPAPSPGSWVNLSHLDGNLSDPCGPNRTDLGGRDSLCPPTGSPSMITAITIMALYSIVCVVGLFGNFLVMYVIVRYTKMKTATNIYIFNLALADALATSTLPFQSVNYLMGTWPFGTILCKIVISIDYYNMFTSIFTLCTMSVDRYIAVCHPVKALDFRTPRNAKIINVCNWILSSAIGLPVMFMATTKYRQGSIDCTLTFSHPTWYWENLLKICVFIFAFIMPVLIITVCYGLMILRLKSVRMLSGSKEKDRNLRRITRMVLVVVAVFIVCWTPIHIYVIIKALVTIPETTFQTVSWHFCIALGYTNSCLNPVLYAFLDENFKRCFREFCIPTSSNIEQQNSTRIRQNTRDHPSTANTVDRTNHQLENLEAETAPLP
Target sequence (P41143 whole entry, looked up): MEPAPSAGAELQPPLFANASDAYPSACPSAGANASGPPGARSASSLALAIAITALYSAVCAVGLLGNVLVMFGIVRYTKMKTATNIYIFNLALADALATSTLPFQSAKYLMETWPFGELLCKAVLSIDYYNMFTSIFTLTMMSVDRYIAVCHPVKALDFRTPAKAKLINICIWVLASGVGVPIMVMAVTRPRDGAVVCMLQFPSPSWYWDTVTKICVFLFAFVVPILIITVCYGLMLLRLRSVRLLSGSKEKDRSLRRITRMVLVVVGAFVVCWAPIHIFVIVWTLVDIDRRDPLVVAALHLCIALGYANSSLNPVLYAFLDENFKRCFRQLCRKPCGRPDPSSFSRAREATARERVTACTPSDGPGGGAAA
HTR5A ag ctr – HTR5A agonism, opioid heterodimer counter-screen. HTR5A agonist assay, luminescence, cell-based. activation, % at 9.3 µM. 340,000 tested, 0.61% active. AID 504692; in the data active means activation mostly above about 9.5%, no sharp cut-off; inactive means mostly below about 7.6%;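 further: 0% = cells with vehicle only and 100% = reference agonist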
HTR5A inv ag – counter-screen for OPRM1-OPRD1 inverse agonists: human HTR5A inverse agonism. P47898. HTR5A cell line, luminescence. inhibition, % at 9.3 µM. 340,000 tested, 0.083% active. AID 504634; in the data active means inhibition mostly above about 23%, no sharp cut-off; inactive means mostly below about 18%;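 further: 0% = cells with DMSO and 100% = no-cell wells with DMSO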
OPRM1-OPRD1 ag – agonists of human mu-delta opioid receptor heterodimerization. cells, OPRM1-OPRD1 heterodimerization, luminescence. activation, % at 9.3 µM. 340,000 tested, 0.3% active; in the data active means activation above about 18%;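 further: 0% = vehicle-treated cells and 100% = reference agonist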
MOR-DOR inv conf – OPRM1-OPRD1 heterodimer inverse agonism, confirmation; shares compounds with MOR-DOR inv ag; cells expressing OPRM1/OPRD1 heterodimer, luminescence; inhibition, % at 9.3 µM; 580 tested, 20% active; AID 504900; in the data active means inhibition above about 32%;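 further: 0% = cells with DMSO and 100% = wells lacking cells with DMSO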
HTR5A inv ctr2 – counter-screen for OPRM1-OPRD1 inverse agonists: human HTR5A inverse agonism; shares compounds with MOR-DOR inv ag; HTR5A-expressing cells, luminescence; inhibition, % at 9.3 µM; 580 tested, under 10 active; call rule not given here;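 further: 0% = cells with DMSO and 100% = no-cell wells with DMSO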
Active calls of the source: *; i = inactive; x = no result shown.

SMILES	MOR-DOR inv ag	HTR5A ag ctr	HTR5A inv ag	OPRM1-OPRD1 ag	MOR-DOR inv conf	HTR5A inv ctr2
COc1ccc(CC(C)N2CCN(Cc3ccccc3)CC2)cc1OC (centres undefined)	4.7	2.2	11.0	-0.8	x	x
O=S(=O)(Cc1ccccc1)N(O)c1ccccc1	42.6*	-1.9	5.5	-6.6	-11.1	0.4
COc1cc(C(C)=O)ccc1OCc1cn(CC(=O)c2ccc(O)cc2)nn1	31.7*	-2.3	8.7	-6.8	i	-24.9
Cc1ccc(C(=O)COC(=O)CCC(=O)NC2CCCCC2)cc1[N+](=O)[O-]	47.3*	-6.1	31.5	-9.5	35.3*	16.5
[O-]/[N+](=C\c1ccccc1)[C@@H]1CCCC[C@@H]1/[N+]([O-])=C/c1ccccc1	37.0*	4.4	3.3	-8.9	18.4	4.4
Cc1nonc1C(=O)N/N=C/c1ccncc1	-6.2	-4.4	11.8	0.9	x	x
COc1ccc(C(=O)OCC(=O)N(C)C2CCS(=O)(=O)C2)cc1S(=O)(=O)N(C)Cc1ccccc1 (centres undefined)	18.7	-4.3	11.7	-3.6	x	x
COc1ccc(C2C(C#N)=C3NC(=O)c4c(sc5c4CCCCC5)N3C3=C2C(=O)CC(C)(C)C3)cc1 (centres undefined)	-11.8	2.4	-6.4	2.0	x	x
Cc1cccc(C)c1NC(=O)CNC(=O)CCCc1c[nH]c2ccccc12	24.6	-5.5	-20.0	-4.6	x	x
CC(C(=O)OCC(=O)c1cccc([N+](=O)[O-])c1)N1C(=O)C2C3C=CC(C3)C2C1=O (centres undefined)	47.6*	-6.8	19.1	-8.9	i	-15.8
CC(C)(C)c1ccc(CSc2nc(N)cc(=O)[nH]2)cc1	6.1	3.3	-12.3	-1.3	x	x
C[C@@H]1CN([C@@H](C)CO)C(=O)c2cccc(NC(=O)Nc3ccccc3)c2O[C@H]1CN(C)C(=O)Nc1cccc2ccccc12	-5.6	-6.8	17.2	1.0	x	x
O=C1NC(=S)S/C1=C\c1cc(Cl)cc(Cl)c1O	34.6*	0.4	-1.6	-7.1	-59.1	-13.0
O=C(Cc1ccccc1)NCc1ccc2c(c1)OCO2	6.9	-1.6	13.1	-1.2	x	x
O=c1[nH]nnc2c1cnn2-c1ccccc1	8.0	2.3	-9.1	-1.6	x	x
COc1cccc(NC(C(=O)Nc2cccc(C(C)=O)c2)c2ccccc2)c1 (centres undefined)	-5.6	4.0	2.6	1.0	x	x
Cc1nn(CCC(=O)NNC(=S)Nc2ccc([N+](=O)[O-])cc2)c(C)c1[N+](=O)[O-]	24.1	0.0	7.9	-4.5	x	x
COc1ccc2nc(NN=C(C)c3ccccn3)cc(C)c2c1	38.8*	-4.5	17.4	-7.5	-34.0	-91.1
CCOc1ccc2c(c1)/C(=N/N1C(=O)c3ccccc3C1=O)C(=O)N2	42.0*	-7.4	19.3	-7.4	-7.1	7.3
O=S(=O)(NNc1cccc(Cl)n1)c1ccc(Cl)cc1	79.7*	-5.6	14.3	-19.6	49.8*	6.3
Cc1cccc(NC(=S)NNc2ncc(C(F)(F)F)cc2Cl)c1	45.0*	-2.1	48.5	-8.7	32.9*	22.2
C[C@@H]1CN([C@H](C)CO)C(=O)c2cc(NS(=O)(=O)c3cn(C)cn3)ccc2O[C@@H]1CN(C)S(C)(=O)=O	4.5	-1.1	-8.6	-0.8	x	x
CC(=O)NC(=S)Nc1ccccc1C(=O)Nc1ccccc1	27.5*	-2.2	-24.4	-5.0	7.4	-2.1
O=C(OCc1nc2ccccc2s1)c1ccc(Br)o1	-5.2	0.5	-2.5	1.0	x	x
CCc1ccc(C(=O)NNC(=O)c2ccc(OCC(=O)N3CCOCC3)c(OC)c2)cc1	3.6	6.0	-8.8	-0.9	x	x
SMILES	MOR-DOR inv ag	HTR5A ag ctr	HTR5A inv ag	OPRM1-OPRD1 ag	MOR-DOR inv conf	HTR5A inv ctr2
Cc1ccc2c(c1)/C(=N/N1C(=O)c3ccccc3C1=O)C(=O)N2	28.1*	-2.2	7.4	-5.0	4.6	13.7
O=C1c2ccccc2-c2nnc(-c3ccc(F)cc3)cc21	80.9*	-1.4	3.7	-15.8	20.7	2.2
COc1ccc(-n2nnnc2SCC(=O)c2cccc(OC)c2)cc1	1.0	-1.2	14.0	-0.2	x	x
O=c1ccc2cc(S(=O)(=O)N3CCN(c4ccccc4)CC3)ccc2[nH]1	-20.1	6.5	10.8	3.7	x	x
CCCS(=O)(=O)N1CCCC(C(=O)NCCCOC(C)C)C1 (centres undefined)	15.0	4.9	2.9	-2.5	x	x
O=C(COC(=O)c1cnccn1)c1ccc(Cl)c([N+](=O)[O-])c1	81.5*	-6.3	13.4	-15.4	-113.2	-46.2
COc1cc(C=NNc2nc3c([nH]2)c(=O)n(C)c(=O)n3C)ccc1O	35.1*	-2.4	9.5	-7.2	14.5	-1.0
O=C(c1ccc(Cl)c(S(=O)(=O)N2CCOCC2)c1)N1CCN(c2ccccn2)CC1	14.5	-1.2	-8.2	-3.7	x	x
Cc1c(C)c2ccc(OCC(=O)N3CCOCC3)c(C)c2oc1=O	2.8	-4.1	11.4	-0.6	x	x
Cc1nc(-c2ccccc2Cl)sc1C(=O)/C=C/N(C)C	18.0	5.0	-9.2	-3.6	x	x
O=C(Nc1ccc(Br)cc1)N1CCCCCCC1	33.1*	1.9	6.3	-5.8	-67.7	-18.4
CCOC(=O)c1c(N)sc(N)c1C(=O)OCC	51.1*	8.1	11.9	-10.1	i	-3.6
CN(Cc1ccccc1)C(=O)COC(=O)c1cc(=O)c2ccccc2o1	5.7	-1.3	4.8	-1.1	x	x
Cc1cccc2c1N(CCOc1ccc(C(C)(C)C)cc1)C(=O)C2=O	35.6*	-1.9	5.2	-5.9	-14.1	-110.5
O=C1CCC[C@@H]2C[C@@]3(C[C@@H]4CCN1[C@H]24)Nc1cc(Cl)ccc1NC3=NC1CCCCC1	-2.5	3.5	-17.1	0.5	x	x
COc1cc(OC)cc(C(=O)NC(=S)Nc2nnn(C)n2)c1	41.1*	-1.4	0.7	-8.2	24.8	7.0
O=C1Nc2ccccc2/C1=N/c1sc2c(c1C(=O)NCCc1ccccc1)CCCC2	33.5*	2.3	-23.6	-5.8	20.9	14.1
CC(=O)Nc1ccc(SCCC2CCCCN2C)cc1 (centres undefined)	10.7	-1.5	4.3	-1.7	x	x
COc1ccc(OC)c(N=C2C(=O)Nc3ccccc32)c1	41.5*	-8.5	22.1	-8.3	44.9*	-2.9
O=C(NNC(=O)C1CCN(C(=O)Nc2ccccc2)CC1)c1ccc(F)cc1	0.3	-0.1	0.4	-0.1	x	x
O=C1Cc2cccc3cccc1c23	29.7*	-2.5	-7.6	-5.2	12.2	-16.9
CCOC(=O)CSc1n[nH]c(=O)n1CCc1ccccc1	-2.1	2.1	-7.9	0.4	x	x
OCC[C@H]1C[C@@H](O)[C@H](O)[C@@]2(Cc3ccccc3CO2)O1	8.7	2.7	-7.2	-1.5	x	x
C(=N\Nc1nc2ccccc2[nH]1)/c1ccccn1	5.8	-0.8	-10.1	-1.2	x	x
O=C(OCC(=O)c1ccc(Cl)cc1Cl)c1cnccn1	40.5*	-4.0	10.6	-5.4	18.1	1.1
Cc1noc(C)c1S(=O)(=O)Nc1ccc2c(c1)C(=O)N([C@H](C)CO)C[C@H](C)[C@@H](CN(C)C(=O)Nc1ccc3c(c1)OCO3)O2	5.0	-1.5	5.6	-1.1	x	x
Cc1ccc2nc3c(c(Nc4ccc(O)cc4)c2c1)CCC3	2.9	3.0	-10.8	-0.6	x	x
Cc1ccc(C(=O)COC(=O)CNC(=O)c2ccc(Br)o2)cc1[N+](=O)[O-]	54.2*	-5.1	23.3	-10.7	-64.5	5.5
